The values below come from PubChem BioAssay (EPA / NIEHS).

Where “and” joins values, the source holds several entries; their conditions need not be identical. Equal values may be shown once. Calls of active or inactive are those of the source. How the source made its calls: active means hit-call score of the fitted dose curve at least 0.9, where 1 is the maximum; inactive means score below 0.9.

Read-out in this test: ABC Transporter (ABCC2), ABCC2 (gene 1244)
The test is described as follows: LTEA_HepaRG_ABCC2: Life Technologies and Expression Analysis (LTEA) Assay for ABC Transporter (ABCC2) using HepaRG (AID 2283464). The conditions noted are these: mRNA level, 48 h; actives raise or lower the signal. As to the method:
LTEA_HepaRG is a cell based, multiplexed-readout assay that uses HepaRG, a human liver cell line, with measurements taken at 48 hours after chemical dosing on a 96-well plate.LTEA_HepaRG_ABCC2 is one of 102 assay component(s) measured in the LTEA HepaRG cell culture assay. It is a marker of Steatosis/NR mediated transport.Data from the assay component LTEA_HepaRG_ABCC2 was analyzed into 1 endpoint. This assay endpoint, LTEA_HepaRG_ABCC2, was analyzed with bidirectional fitting relative to DMSO as the negative control and baseline of activity. Using a type of inducible reporter, measures of mRNA induction for gain or loss-of-signal activity can be used to understand regulation of transcription factor activity. To generalize the intended target to other relatable targets, this assay endpoint is annotated to the transporter intended target family, where the subfamily is ABC transporter.
A total of 1060 chemcials from the ToxCast library were tested in eight-point concentration-response experiments. Cell culture and cytotoxicity assays were conducted at Thermo Fisher Scientific's Custom Services facility (Madison, WI). A single lot of human HepaRG cells (Thermo Fisher Scientific, Frederick, MD) was used for the cell culture experiments. 96-well format collagen type I coated plates of human HepaRG cells were prepared using established methods. Briefly, cryopreserved HepaRG cells were thawed, plated at a density of approximately 100,000 cells/well in HepaRG Thaw, Plate, and General Purpose media (HPRG770, Thermo Fisher Scientific), and incubated for 48 hours. 0.5% DMSO was selected as vehicle control to balance the requisite need of DMSO in HepaRG cultures to maintain differentiation (for example, baseline metabolism, proportions of hepatocytes vs. cholangiocytes), while enabling further hepatic receptor pathway activation (for example, PXR and CAR) in response to chemical exposure. 48 hours after plating, the culture medium was replaced with HepaRG Serum-Free Incudtion Media. Cells were exposed to each test chemical in duplicate and maintained in CO2 incubators for another 48 hours. Chemical plates were thawed to room temperature and 200x concentrations of treatment groups were prepared. 8-point conentration-reponse curves were made with the highest exposure at 100 uM, followed by half-log dilutions, all in 0.5% DMSO. Each test plate contained variouse controls, induction positive controls (1mM phenobarbital), cytotoxicity positive controls ([…] aflatoxin B1), vehicle controls (0.5% DMSO), and total lysis controls (0.5% DMSO). Cell morphology images were taken using an Essen IncuCyte FLR automated microscope, with six 96-well plates imaged in about 24 minutes. Images were captured and exported and JPEG files. Spent culture media was transfered to black-well plates for the LDH assay, and remaining media was sorted at -80 C for later use. Cells were treated with RLT buffer and frozen until shipped for gene expression analysis. Total RNA was isolated from the cell suspension in 75 uL of Buffer RLT (Qiagen, Germantown, MD 20874) by Quintiles/Expression Analysis (Durham, NC) using a custom isolation procedure. Total RNA from each plate well was transferred to a preamplification plate. Fluidigm's 96.96 Dynamic ArrayTM (Fluidigm, Amsterdam, the Netherlands) technology was used for gene expression analyses by quantitative reverse transcription polymerase chain reaction (qRT-PCR, performed by Quintiles/Expression Analysis, Durham, NC)89. Standard TaqManTM Assays (Applied Biosystems/ThermoFisher Scientific, Foster City, CA) were used to assess the expression of 93 genes selected based on their selectivity and sensitivity to important hepatic receptors known to be modulated by environmental chemicals; importance in human hepatocyte functionality; and hepatotoxicity. […]
On to `CCCCC(CC)COC(=O)c1ccccc1C(=O)O` (stereo not given), for which the molecule was called inactive.
On the same count and under the same terms, to `CCCCOC(=O)C(C)Oc1ccc(Oc2ccc(C(F)(F)F)cn2)cc1` (stereo not given) belongs “inactive”.
With `C[C@]12CC[C@@H]3c4ccc(O)cc4C[C@@H](CCCCCCCCCS(=O)CCCC(F)(F)C(F)(F)F)[C@H]3[C@@H]1CC[C@@H]2O` (stereo not given in full), the concentration at half-maximal activity (AC50) was 22.4 µM (active).
For `C#CCOC(=O)[C@@H](C)Oc1ccc(Oc2ncc(Cl)cc2F)cc1`, the outcome was inactive.
`CCN(CC)C(=O)c1cccc(C)c1`: the AC50 is 21.5 µM (active).
On to `CCOC(=O)C(C)Oc1ccc(Oc2cnc3cc(Cl)ccc3n2)cc1` (stereo not given), for which the result was inactive.
Still for that read-out and setting: for `c1ccc(Nc2ccccc2)cc1` the value was “inactive”.
`CN(C)C(=O)Nc1ccc(Cl)c(Cl)c1`: the molecule was called inactive.
The same measure, in the same setting: for `c1ccc2[nH]c(-c3cscn3)nc2c1` the value was “inactive”; for `OB(O)O`, “inactive”; for `CCOC(=O)c1ccc(O)cc1`, “inactive”.
As to `COC(=O)CSc1cc(N=c2sc(=O)n3n2CCCC3)c(F)cc1Cl`, the AC50 is 50 µM (active).
Consider `CCOC(=O)COc1cc(-n2ncc(C(F)(F)F)c(C)c2=O)c(F)cc1Cl`, for which the call was inactive.
Regarding `CCSC(=O)N(CC(C)C)CC(C)C`, the call was inactive.
For the molecule `C#C[C@]1(O)CC[C@H]2[C@@H]3CCC4=CC(=O)CC[C@@H]4[C@H]3CC[C@@]21CC`, the molecule was classed as inactive.
Still for that read-out and setting: to `COCCO` belongs “inactive”; to `CCC(C)OC(=O)N1CCCCC1CCO` (stereo not given), “inactive”; to `CCOC(=O)NCCOc1ccc(Oc2ccccc2)cc1`, “inactive”.
Same read-out and setting: for `N#CSCSc1nc2ccccc2s1` the value was “inactive”.
As to `N[C@@H](Cc1cc(I)c(Oc2ccc(O)c(I)c2)c(I)c1)C(=O)O`, the concentration at half-maximal activity (AC50) is 7.94 µM (active).
On to `CCCN(CCC)c1c([N+](=O)[O-])cc(C(F)(F)F)c(N)c1[N+](=O)[O-]`, for which the half-maximal activity concentration (AC50) is 25.4 µM (active).
Turning to `COC(=O)c1ccc(I)cc1S(=O)(=O)NC(=O)Nc1nc(C)nc(OC)n1`, the call was inactive.
Same read-out and setting: to `CC(=O)S[C@@H]1CC2=CC(=O)CC[C@]2(C)[C@H]2CC[C@@]3(C)[C@@H](CC[C@@]34CCC(=O)O4)[C@H]12` belongs “inactive”; to `COc1c(Cl)ccc(Cl)c1C(=O)O`, “inactive”.
`S=C(S)NCCNC(=S)S.[Mn+2].[S-]C([S-])=NCCN=C([S-])[S-].[Zn+2]`: the AC50 is 1.09 µM (active) and 988 nM (active) and 1.44 µM (active).
`C[C@]12C[C@H](O)[C@H]3[C@@H](CCC4=CC(=O)CC[C@@]43C)[C@@H]1CC[C@@H]2C(=O)CO`: the concentration at half-maximal activity (AC50) is 67.9 µM (active).
In the case of `Cc1nn(C)c(Oc2ccccc2)c1C=NOCc1ccc(C(=O)OC(C)(C)C)cc1`, the molecule was classed as inactive.
With `CC1(C)C(C=C(Cl)Cl)C1C(=O)OCc1cccc(Oc2ccccc2)c1` (stereo not given), the outcome was inactive.
As to `O=C(Nc1ccc([N+](=O)[O-])cc1Cl)c1cc(Cl)ccc1O`, the AC50 is 3.13 µM (active).
Consider `CCNc1nc(N)nc(Cl)n1`, for which the outcome was inactive.
Turning to `CCCCOCCOCCOCc1cc2c(cc1CCC)OCO2`, the half-maximal activity concentration (AC50) is 7.48 µM (active).
With `CCOC(=O)C(C)Oc1ccc(Oc2nc3ccc(Cl)cc3o2)cc1` (stereo not given), the result was inactive.
For `CCCOC(=O)NCCCN(C)C`, the molecule was called inactive.
Take `S=C([S-])NCCNC(=S)[S-].[Mn+2]`: the AC50 is 2.87 µM (active).
The same measure, in the same setting: for `CC(=O)[C@H]1CC[C@H]2[C@@H]3CCC4=CC(=O)CC[C@]4(C)[C@H]3CC[C@]12C` the value was 78.9 µM (active).
On to `Oc1ccc(C(c2ccc(O)cc2)C(Cl)(Cl)Cl)cc1`, for which the AC50 is 83.1 µM (active).
`CC(C)CCCCCCc1ccc(O)cc1`: the outcome was inactive.
As for `O=C(O)C1(C(=O)Nc2ccc(Cl)cc2Cl)CC1`, the AC50 is 66.4 µM (active).
As to `CCCCOC(=O)[C@@H](C)Oc1ccc(Oc2ccc(C(F)(F)F)cn2)cc1`, the call was inactive.
Still for that read-out and setting: for `O=C(O)c1ccccc1` the value was “inactive”.
